Screen size: about 330,000 compounds; about 10,000 (3%) were called active. This is one part of a sample in which actives are shown more often than they occur.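 The calls were made as follows: active = inhibition of at least 50% at 8 µM in the primary screen; inactive = the rest.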
Target: Protein Mdm4 (Homo sapiens) + E3 ubiquitin-protein ligase Mdm2 (Homo sapiens) (UniProt O15151+Q00987)
Experiment: disruptors of Mdm2/MdmX RING complex – cell-based, luminescence, split luciferase, SaOS-2, uHTS, primary screen (AID 485346)
Conditions: SaOS-2 split-luciferase Mdm2/MdmX complementation, at 8 µM, stronger effect = higher value

Sequence of Protein Mdm4 (Homo sapiens) + E3 ubiquitin-protein ligase Mdm2 (Homo sapiens) (O15151 whole entry, looked up): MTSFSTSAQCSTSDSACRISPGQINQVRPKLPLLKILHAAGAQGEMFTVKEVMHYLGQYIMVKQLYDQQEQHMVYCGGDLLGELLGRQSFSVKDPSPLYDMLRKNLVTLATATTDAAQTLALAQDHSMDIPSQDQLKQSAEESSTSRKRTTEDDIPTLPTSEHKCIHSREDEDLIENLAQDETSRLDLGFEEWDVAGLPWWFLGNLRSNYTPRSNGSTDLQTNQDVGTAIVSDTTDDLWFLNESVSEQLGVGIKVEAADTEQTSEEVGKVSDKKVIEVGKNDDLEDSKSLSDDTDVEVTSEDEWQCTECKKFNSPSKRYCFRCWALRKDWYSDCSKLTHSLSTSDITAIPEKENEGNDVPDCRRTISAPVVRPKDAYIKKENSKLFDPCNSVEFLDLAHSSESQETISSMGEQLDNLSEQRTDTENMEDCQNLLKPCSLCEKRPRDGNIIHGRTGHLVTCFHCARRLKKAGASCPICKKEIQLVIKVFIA
Sequence of Protein Mdm4 (Homo sapiens) + E3 ubiquitin-protein ligase Mdm2 (Homo sapiens) (Q00987 whole entry, looked up): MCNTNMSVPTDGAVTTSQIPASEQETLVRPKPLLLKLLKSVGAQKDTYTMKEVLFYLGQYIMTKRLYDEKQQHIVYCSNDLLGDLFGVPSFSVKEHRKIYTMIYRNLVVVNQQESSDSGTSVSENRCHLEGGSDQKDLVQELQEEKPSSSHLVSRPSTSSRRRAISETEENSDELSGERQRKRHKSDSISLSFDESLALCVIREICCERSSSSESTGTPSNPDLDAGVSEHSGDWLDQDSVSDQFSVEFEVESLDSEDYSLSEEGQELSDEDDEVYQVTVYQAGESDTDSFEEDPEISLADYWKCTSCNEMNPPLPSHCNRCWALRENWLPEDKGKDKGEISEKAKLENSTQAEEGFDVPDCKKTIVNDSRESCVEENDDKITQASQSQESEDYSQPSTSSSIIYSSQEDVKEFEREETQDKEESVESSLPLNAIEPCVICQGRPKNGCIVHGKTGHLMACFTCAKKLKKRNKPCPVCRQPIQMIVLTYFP

inhibition, active:
COC(=O)c1c(NC(=O)COc2ccc(Cl)cc2Cl)sc2c1CC(C)(C)NC2(C)C 100%
c1ccc2c(c1)C(=NC1CCCCC1)NC2=NC1CCCCC1 94.3%
O=C(Nc1ccc(C(=O)N2CCOCC2)cc1)Nc1cccc(C(F)(F)F)c1 54.6%
O=C(CC(O)(C(F)(F)F)C(F)(F)F)Nc1ccc(Cl)c(Cl)c1 83.5%
CC[n+]1cc(C)ccc1/C=C/c1ccc(N(C)C)cc1 81.1%
CC(=O)c1ccc(Oc2cc(C)nc(-n3nc(C)cc3C)n2)cc1 59.2%
CC(C)c1ccccc1OCC(O)CN(CC(O)COc1cccc2ccccc12)C(C)C (stereo unspecified) 59.8%
COc1ccc(CN2CN(C(C)C)CSC2=S)cc1 63.7%
Cc1[nH]c(C)c(S(=O)(=O)N2CCN(c3cccc(C(F)(F)F)c3)CC2)c1C(=O)N1CCCCC1 76.3%

inhibition, inactive:
CC(C)CN(CC(C)C)CC(O)CN(c1ccccc1)S(=O)(=O)c1ccccc1[N+](=O)[O-] (stereo unspecified) 31.5%
CN(Cc1ccccc1)C(=O)c1cccc(C(=O)N(C)Cc2ccccc2)c1 -13.2%
C/C(=N\NC(=O)c1ccc(CSc2nc(C)cc(C)n2)cc1)C1CCCCC1 11.2%
Cc1ccc(O)c(NC(=S)NC(=O)COc2ccc(Br)cc2)c1 -6.04%
COc1cccc(OC)c1C(=O)Nc1ccc2c(c1)n(C)c(=O)n2C 6.22%
COCCN(C(=O)CC1CCCCC1)c1c(N)n(CC(C)C)c(=O)[nH]c1=O 13.6%
Cc1ccc(-c2nc(-c3ccncc3)no2)c(C)c1 -116%
CC(=O)N(Cc1cc(=O)[nH]c2ccccc12)c1ccc(C)cc1C 15.3%
CCOC(=O)C(C(=O)OCC)C(C#N)c1ccccc1 (stereo unspecified) -30.8%
CCOC(=O)c1csc(CCNC(=O)c2oc3c(Cl)cc(C)cc3c2C)n1 21.7%
CC(C)(C)N1C(=O)[C@H]2[C@@H](c3ccc(Br)cc3)N3C(=O)N(c4cccc(Cl)c4)C(=O)[C@@]3(C)[C@H]2C1=O 10.7%
O=C(OCC(=O)N1CCN(C(=O)c2ccco2)CC1)c1c(Cl)cccc1Cl 2.03%
COCCCNc1nc2c(-c3cccc(C(F)(F)F)c3)nnn2c2ccccc12 17.3%
COc1cc(N=Cc2c(O)c3ccccc3oc2=O)c(OC)cc1Cl 20.6%
CCNC(=O)COc1cc(C)c(Br)c(C)c1 15.7%
CSc1nnc2ccc(-c3ccc(C)cc3)nn12 34.9%
Cc1nc(Nc2ccc(S(=O)(=O)N3CCCC3)cc2)c2nnn(Cc3ccccc3)c2n1 3.4%
CC1=NN(c2cccc(Cl)c2)C(=O)C12CC(C)=C(C)CS2 (stereo unspecified) 6.51%
CC(C)c1ccc(NC(=O)COC(=O)c2ccc(CN3CCCC3=O)cc2)cc1 8.45%
CCOc1cc(/C=N/NC(=O)c2ccc(CSc3nncn3C)cc2)ccc1OCC(=O)N1CCOCC1 -20%
Cc1nnc(NCCO)c2ccccc12 -14%
O=C(CC1SC(N2CCCC2)=NC1=O)Nc1ccc(C(=O)NCCc2ccc(F)cc2)cc1 (stereo unspecified) 33.7%
O=C1CN(C(=O)c2ccccc2F)C(c2ccc(F)cc2)c2cc(F)ccc2N1 (stereo unspecified) -22.4%
CC(NC(=O)COC(=O)c1ccc2ccccc2n1)c1ccccc1 (stereo unspecified) -14.1%
COCCN1C(=O)N(c2ccc(Cl)cc2)C(=O)C1CC(=O)Nc1cc(OC)cc(OC)c1 (stereo unspecified) 22.4%
CC(=O)c1ccc(NC(=S)N(Cc2ccccc2)C(C)C2CC2)cc1 (stereo unspecified) 29.9%
Cc1ccc(Nc2nnc(SC(C)C(=O)NC3CC3)s2)cc1 (stereo unspecified) 22.3%
CCc1ccccc1NC(=O)CN(c1ccc(OC)cc1OC)S(=O)(=O)c1ccccc1[N+](=O)[O-] 18.2%
S=c1[nH]nc(-c2ccc(Cl)cc2)n1CC1CCCO1 (stereo unspecified) -1.54%
COC(=O)CSC1=C(C#N)C(c2ccccc2OC)C(C(=O)OC)C(=O)N1 (stereo unspecified) 15.2%
CN(CCc1ccccn1)C(=O)CCC1CCCN(Cc2ccccc2OC(F)F)C1 (stereo unspecified) -29.3%
O=C(NN1CCOCC1)c1cccc(F)c1 6.11%
Brc1ccc(CN2CC[C@H]3C=CCc4cccc(c43)C2)cc1 3.41%
CCOC(=O)N1CCN(C(=O)c2ccc3c(c2)N(Cc2ccc(C)cc2)CCS3)CC1 6.09%
CCOc1cc(-c2nc3cc(C)ccn3c2NCC2CCCO2)ccc1O (stereo unspecified) 22.2%
CCN(CC)S(=O)(=O)c1ccc(Cl)c(NC(=O)c2ccncc2)c1 11.7%
CCc1[nH]nc(C(=O)N2CCCC(CNS(=O)(=O)c3cccs3)C2)c1C (stereo unspecified) 7.22%

Reference: PubChem BioAssay AID485346 (Sanford-Burnham Center for Chemical Genomics, 2010)
